# Source: PubChem BioAssay (several laboratories)
# Sampled rows, rich in hits. Any-hit rate of the full collection: about 5.3%.
# MT1-MMP txn act = MT1-MMP promoter transcription activation. HT1080 MT1-MMP promoter luciferase reporter, luminescence, overnight; active compounds read high. activation factor at 10 µM. actives 0.16% (n = 86,000);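 active means activation factor of at least 2 for MT1-MMP transcription at 10 µM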
# PostGolgi yeast = growth inhibition of a yeast mutant, post-Golgi transport screen. inhibition, % at 10 µM. post-Golgi transport phenotypic cell assay. actives 0.9% (n = 98,000);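 further: yeast cells grown in 1536-well plates; yeast grown about 18 h at 30C before absorbance read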
# Measles CPE = protection of cells from measles virus | protection (pct of control), % at 4 µM | Measles virus-infected cells, CPE protection, absorbance | actives 1.5% (n = 140,000); in the data active means protection mostly above about 24%, no sharp cut-off; inactive means mostly below about 26%
# PostGolgi ctrl = inhibits growth of the yeast control strain; efflux-deficient yeast background strain, growth absorbance A615, 16 h; inhibition, % at 10 µM; actives 5% (n = 98,000)
# * marks the source's active call; other numbers are inactive results; nt = no result given. Unless noted, no stated cut-off is given here; in the data, active means inhibition above about 30%; inactive means the rest.
SMILES,MT1-MMP txn act,PostGolgi yeast,Measles CPE,PostGolgi ctrl
Cc1cccc(N2CCN(C(=O)Cc3c(C(=O)O)[nH]c4ccc(Cl)cc34)CC2)c1C,1,4.7,8.1,4.1
Clc1cccc(-c2nnc(SCc3nc4ccccc4[nH]3)n2Cc2ccco2)c1,1,-6.3,19.8,-1.7
O=C(CN1CCN(Cc2ccc(F)cc2Cl)C1=O)NCCc1ccc(Cl)cc1,1,21.8,11.2,36.6*
CCOc1nc(NC2CCCCC2)nc(NC(C)(C)C)n1,1.2,nt,61.1*,nt
CCCn1c(SCC(=O)N2CCN(c3ccccc3)CC2)nc2ccccc2c1=O,1,0.5,3.0,51.1*
COc1cccc(-c2ccc(SCC(=O)N3CCc4ccccc43)nn2)c1,nt,nt,10.2,nt
CS(=O)(=O)Nc1ccc(C2=NN(S(C)(=O)=O)C(c3ccc4c(c3)OCO4)C2)cc1 (centres undefined),nt,nt,4.1,nt
COc1ccc(C2(CNC(=O)c3ccc(OC)c([N+](=O)[O-])c3)CCCCC2)cc1OC,nt,nt,16.7,nt
CC(C)(C)C1CCc2nc(NC(=O)Cc3cn4ccsc4n3)sc2C1 (centres undefined),1.5,0.3,8.6,46.2*
CCNC(=S)N(Cc1ccccc1)Cc1nc2ccccc2c(=O)[nH]1,nt,nt,10.8,nt
O=C(N/N=C/c1ccc(O)c(O)c1)c1ccc(CSc2cccc3cccnc23)cc1,1.4,-1.2,5.5,15.7
Cc1cccc(N2CCN(C(=O)C(NS(=O)(=O)c3cccs3)c3ccccc3)CC2)c1C (centres undefined),1.3,-3.8,9.8,39.9*
O=C(O)C1CCC(=O)N1Cc1ccccc1Cl (centres undefined),1.2,0.2,0.5,30.2*
Cc1c(OCc2nn[nH]n2)ccc2c(-c3ccccc3)cc(=O)oc12,1.1,2.5,22.5,0.8
CC(C)CNC(=O)c1ccc(NC(=O)c2cccs2)cc1,nt,nt,4.8,nt
CC(=O)OCC(=O)NCc1ccc2c(c1)OCO2,1.1,-6.1,2.6,30.5*
O=C(NCc1ccco1)c1ccccc1F,1.1,18.3,17.0,18.1
O=C1N(c2cccc3ccccc23)C(c2ccccc2)N2CCCN12 (centres undefined),nt,nt,20.2*,nt
c1ccc(Cn2nnc3c(N4CCc5ccccc5C4)ncnc32)cc1,1.2,-1.9,16.4,30.5*
CC(C)(CO)NCc1ccccc1OCC(=O)Nc1ccccc1,1.4,-7.0,2.6,31.8*
Cc1ccccc1CSCCNS(C)(=O)=O,1.1,-4.8,4.5,-1.4
COc1cccc(C(=O)Nc2ccccc2N2CCOCC2)c1,1.1,-3.6,6.2,9.0
Cc1nn(Cc2c(F)c(F)c(F)c(F)c2F)c(C)c1NC(=O)c1c([N+](=O)[O-])cnn1C,nt,15.0,13.9,2.3
Cc1ccc(Oc2c(C=O)c3ccccc3n2C)cc1,nt,6.7,30.3,33.2*
Cc1ccc(/C(N)=N/OC(=O)c2cccc(F)c2)cc1,nt,-2.5,14.4,43.5*
SMILES,MT1-MMP txn act,PostGolgi yeast,Measles CPE,PostGolgi ctrl
CCOC(=O)c1c(N)sc(C(O)(C(F)(F)F)C(F)(F)F)c1-c1ccc(Cl)cc1,1.1,-1.1,34.0,71.8*
COC(=O)c1cn(NC(=O)c2ccc(F)cc2)c(=O)c2ccccc12,1.2,-21.5,44.4*,11.8
CCNC(=O)CCCOc1ccc(Cl)cc1Cl,1.4,-2.0,8.7,35.9*
Fc1ccc(-c2nnc3ccc(N4CCc5ccccc5C4)nn23)cc1,0.9,-2.6,25.6,58.8*
C=CCc1c(C)nc(-c2ccccc2)nc1Nc1ccccc1O,nt,nt,2.3,nt
CC(=O)Oc1ccc(C(=O)Nc2nnc(C)s2)cc1,1.4,30.4*,16.6,2.0
Clc1ccc(-c2nnc(CSc3nnc(-c4cccs4)n3Cc3ccccc3)o2)cc1,nt,nt,2.5,nt
COc1ccc(C2C(C#N)=C(N)N(c3ccccc3C#N)C3=C2C(=O)CCC3)cc1CN1CCCC1 (centres undefined),nt,nt,7.8,nt
Cc1cc(=O)oc(C)c1C(=O)NCCCN1CCN(c2ccc(F)cc2)CC1,1.1,-5.9,42.6*,3.2
O=C(Cc1c(F)cccc1Cl)Nc1cccnc1,0.9,-1.1,1.4,6.9
Cc1cc(C)n(-c2ccc(C(=O)Nc3ccc4c(c3)OCO4)cc2)n1,1.3,-4.5,3.1,1.2
CCN1CCN(c2nc(SC)nc3sc4c(c23)CC(C)(C)OC4)CC1,1.2,3.6,9.7,1.1
S=c1[nH]nc(C2CCCCC2)n1/N=C/C=C/c1ccccc1,nt,20.0,1.2,30.5*
O=C1C/C(=C/NCc2ccccc2)C(=O)N1,1.1,4.5,41.0*,-2.9
Cc1nc2sccn2c1-c1nc(-c2cc3ccccc3o2)cs1,1.3,1.2,31.3,34.3*
Cc1c(CCOC(=O)C23CC4CC(CC(C)(C4)C2)C3)sc[n+]1Cc1ccccc1,nt,-3.4,7.1,33.8*
Cc1nc(NC(=O)CSc2nnc(Cn3nnc4ccccc43)n2C)sc1C,nt,nt,13.3,nt
Cc1ccc(N=Cc2cc3c(cc2O)OC(N)=C(C#N)C3c2ccccc2)cc1 (centres undefined),nt,nt,1.8,nt
CNC(=O)OCc1cccc(COC(=O)NC)n1,1.3,1.9,45.7*,10.7
Cc1ccc2nc(N3CC(=O)Nc4ccccc43)nc(-c3ccccc3)c2c1,nt,nt,4.3,nt
Cc1ccc(NC(=O)/C(=C\c2ccccc2)NC(=O)/C=C/c2ccccc2)cc1,nt,-0.6,3.5,6.2
Cc1ccc(S(=O)(=O)N2CN(Cc3ccco3)c3nc4ccccc4nc32)cc1C,1,-1.4,10.5,32.0*
CCOc1ccccc1N1CCN(C(=O)c2ccncc2)CC1,1.1,2.2,13.8,-0.3
CCOC(=O)Nc1oc2ccccc2c(=O)c1C,1.2,nt,0.8,nt
COc1cccc(N2CCN(Cc3ccsc3)CC2)c1,1.2,3.4,28.9,-5.2
SMILES,MT1-MMP txn act,PostGolgi yeast,Measles CPE,PostGolgi ctrl
Cc1cccc2nc(C(F)(F)F)nc(=O)n12,1.1,4.9,42.7*,5.8
CC(C)c1cccc2nc3c(c([Si](C)(C)C)c12)Cn1c-3cccc1=O,1.1,nt,nt,nt
O=S(=O)(c1ccc(Cl)c(NC(=S)Nc2ccccc2N2CCOCC2)c1)N1CCOCC1,nt,nt,8.2,nt
Cc1ccc(-c2c3c(=O)n(C)c(=O)n(C)c3cn2N2CCOCC2)cc1,0.9,-2.1,6.1,50.6*
CCOC(=O)c1oc2ccccc2c1NC(=O)COc1cccc(OC)c1,1.1,-3.8,16.8,3.7
CCN(CC)c1nc2ccccc2nc1-n1nc(C)cc1C,1.1,-10.2,6.8,42.8*
c1ccc(-c2n[nH]nc2-c2ccccc2)cc1,1.2,23.1,11.8,30.0*
CCOC(=O)c1c(NC(=O)CSc2nc3cc(Cl)ccc3c(=O)n2Cc2ccco2)sc(C(=O)N(C)C)c1C,nt,nt,21.2,nt
CC(C)Sc1nc2c(c(=O)[nH]c(=O)n2C)n1Cc1ccc(Cl)cc1,1.1,3.0,2.3,23.4
